From PubChem
Sampled rows, rich in hits. Any-hit rate of the full collection: about 3.6%.
LGR2 inh: Drosophila LGR2 receptor signaling inhibition | HEK293 LGR2, CRE-luciferase, bursicon-stimulated, 4 h | inhibition, % at 9.99 µM | hit rate 0.35% among 380,000 | AID 720647;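 active means drop in luminescence signal, shown as inhibition above about 50% in the replicate tests, limit read from the data, passing the limit was not always enough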;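 further: agonist challenge used bursicon conditioned medium at about half maximal strength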
TROY signal inh: inhibitors of TROY-dependent NF-kB signaling; AID 1347056; inhibition, % at 10 µM; hit rate 0.98% among 360,000; Q293 LMP1-TROYcd NF-kB luciferase reporter, 4 h;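 active means compounds whose plate-normalised and pattern-corrected inhibition of the luciferase reporter signal at the single screening dose is 50% or more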
TWEAK Fn14 block: inhibitors of TWEAK-Fn14 interaction signaling | TWEAK-stimulated Fn14 reporter cells, luciferase luminescence, 8 h | inhibition, % at 10 µM | hit rate 2% among 360,000 | AID 1159606; in the data active means inhibition above about 50%
HSF1 activator: increases HSF-1 driven luciferase reporter signal | NIH3T3-HGL HSF-1 luciferase reporter, MG132, 8 h; 100% = twice DMSO control signal | activation, % at 9 µM | hit rate 1.7% among 300,000;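 active means mean replicate activation of at least 50% with a set share of replicates each reaching 50%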
HSF1 inhib: HSF1 inhibition; activity change, negative = inhibition, % at 7.5 µM (by protocol); NIH3T3-HGL HSE-luciferase, MG132-induced, luminescence 8 h; hits give low values; hit rate 0.77% among 300,000; AID 2098;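 active means more than half of replicate wells show activity change below -50%, luminescence cut by over half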;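 further: luciferase reports HSF-1 transcriptional activity via heat shock element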
LMP1 NFkB inh: Epstein-Barr LMP1 NF-kappaB reporter inhibition | hit rate 0.69% among 350,000 | AID 504558 | inhibition, % at 12.5 µM | LMP1-induced NF-kappaB luciferase reporter cells, luminescence; in the data active means inhibition above about 41%
Numbers stand for hits; – = inactive; · = no result shown.

SMILES	LGR2 inh	TROY signal inh	TWEAK Fn14 block	HSF1 activator	HSF1 inhib	LMP1 NFkB inh
Cc1ccnc(NC(=O)/C=C/c2ccccc2Cl)c1	–	–	64.5	–	–	–
Cc1ccccc1C(=O)NCCSc1ccccc1	–	–	–	54	–	–
O=C(C[C@H]1CC[C@H]2[C@@H](COC[C@H](O)CN2Cc2cccc(Cl)c2)O1)N1CCCCC1	–	·	·	·	·	·
CN1CCN(c2nc(-c3ccco3)cc(C(F)(F)F)n2)CC1	·	–	–	–	–	–
Cc1ccccc1CN1CCc2cc([N+](=O)[O-])ccc21	–	–	–	–	–	–
COc1ccccc1-c1cc2nc(C)c(CCC(=O)NCc3ccc(F)cc3)c(C)n2n1	–	–	–	–	–	–
C[C@H](CO)N1C[C@H](C)[C@@H](CN(C)C(=O)Nc2cccc3ccccc23)OCCCC[C@H](C)Oc2ccc(NC(=O)NC3CCCCC3)cc2C1=O	–	·	·	·	·	·
O=C(c1ccc(Cl)cc1)C(CN1CCCCC1)c1ccccc1 (stereo unspecified)	–	–	–	107	–	–
Cc1c(C(=O)NCc2ccc3c(c2)OCO3)oc2ccc(S(=O)(=O)N3CCCCC3)cc12	·	–	59.1	–	–	–
COc1ccc2c3c(n(C)c2c1)[C@@H](CO)N(C(=O)C1CCCC1)CC31CCN(C(=O)CC2CC2)CC1	–	·	·	·	·	·
COc1cccc(S(=O)(=O)NCc2ccc(C(=O)Nc3ccc(Cl)c(Cl)c3)cc2)c1	·	–	–	–	–	–
CCOC(=O)c1oc2ccccc2c1CN1CCCCC1	–	–	–	–	–	–
CCOc1cc(/C=N/NC(=O)c2nn(C)cc2Br)ccc1OCc1ccccc1Cl	–	–	57.3	–	–	–
COc1ccc(S(=O)(=O)Nc2ccc3c(c2)C(=O)N([C@H](C)CO)C[C@@H](C)[C@@H](CN(C)S(=O)(=O)c2cn(C)cn2)O3)cc1	–	·	·	·	·	·
O=C(COc1ccc(Cl)cc1)N1CCCC1	·	–	–	–	-71	–
CCCC(=O)NC(c1cccc([N+](=O)[O-])c1)c1ccc2cccnc2c1O (stereo unspecified)	–	–	–	·	·	68
COc1ccc(C(=O)Cc2cc3ccccc3oc2=O)cc1	–	–	–	56.2	–	–
CO[C@H](CN(C)S(=O)(=O)c1ccc(F)cc1)[C@H](C)CN([C@H](C)CO)S(=O)(=O)c1cccc(Cl)c1	–	·	·	·	·	·
COc1ccc(-c2[nH]ncc2/C=N\NC(=O)c2ccc(C(C)(C)C)cc2)cc1OC	–	–	–	–	–	–
Cn1cnc([N+](=O)[O-])c1S(=O)(=O)c1cccc(Cl)c1	–	64	–	56	–	–
CC(=O)NCCc1ccc(S(=O)(=O)N2CCCC2)cc1	·	–	82	–	–	–
COc1cccc(C(=O)NCc2ccc(-c3nc4ccccc4s3)cc2)c1	–	·	–	–	–	–
O=C(O)c1ccc(Nc2nc(-c3cc4ccccc4oc3=O)cs2)cc1O	–	–	–	65.0	–	–
CC(C)C#Cc1ccc2c(c1)O[C@H](CN(C)Cc1cccnc1)[C@H](C)CN([C@H](C)CO)S2(=O)=O	–	·	·	·	·	·
CCCc1cc(=O)[nH]c(SCc2nc3ccccc3s2)n1	·	–	–	62	–	–
SMILES	LGR2 inh	TROY signal inh	TWEAK Fn14 block	HSF1 activator	HSF1 inhib	LMP1 NFkB inh
Nc1cccc(/C=C/C(=O)O)c1	–	–	–	–	-58	–
O=c1cccc2n1Cc1cc3ccccc3nc1-2	–	–	–	–	–	–
COc1ccc(CNC(=O)C2CCN(S(=O)(=O)c3ccc4c(c3)C(C)(C)C(=O)N4C)CC2)cc1	–	–	–	–	-84	–
COc1ccc(S(=O)(=O)N(C)C[C@@H]2OCCCC[C@@H](C)Oc3ccc(NC(=O)Nc4cccc5ccccc45)cc3C(=O)N([C@H](C)CO)C[C@H]2C)cc1	–	·	·	·	·	·
O=C(Nc1ccc([N+](=O)[O-])cc1)c1ccc(S(=O)(=O)N2CCCC2)cc1	–	–	–	–	–	–
Fc1cccc(Cl)c1/C=N/n1c(-c2cccnc2)n[nH]c1=S	–	–	–	–	–	52
CCCNC(=O)N1CC2(CN(S(=O)(=O)c3ccc(OC)cc3)C2)c2c(n(C)c3cc(OC)ccc23)[C@@H]1CO	–	·	·	·	·	·
C[C@@H]1CN([C@H](C)CO)C(=O)c2cc(NC(=O)Nc3ccc4c(c3)OCO4)ccc2O[C@@H](C)CCCCO[C@H]1CN(C)C(=O)Cc1ccccc1	–	·	·	·	·	·
Cc1[nH]c2ccccc2c1C(=O)C(=O)Nc1ccc2c(c1)OCCO2	–	–	–	–	–	–
Cc1ccc2nc3sc(C(=O)NCc4ccco4)c(N)c3cc2c1	·	–	–	85	–	–
C[C@@H]1CN([C@@H](C)CO)C(=O)Cc2cc(NC(=O)Nc3ccc(C(F)(F)F)cc3)ccc2O[C@@H]1CN(C)S(=O)(=O)c1cn(C)cn1	–	·	·	·	·	·
CC1CC(C)CN(C(=O)c2ccc3c(=O)n(Cc4ccc5c(c4)OCO5)c(=S)[nH]c3c2)C1 (stereo unspecified)	·	–	–	65	–	–
CCN(CC)c1ccc(/C=c2\sc3nc4ccccc4n3c2=O)c(O)c1	–	54	67	–	–	–
CCc1ccc(-c2cc(C(=O)N/N=C/c3c[nH]c4ccccc34)[nH]n2)cc1	·	–	59	–	–	–
CCCC[C@@H](CNC)NC[C@H](Cc1ccc(O)cc1)NCCc1ccc(OCC)cc1	–	–	–	–	-79.6	–
Cc1nnc(N2CCOCC2)c2nn(-c3ccccc3)c(C)c12	–	–	–	–	–	–
COc1ccc(NC(=O)Nc2ccc3c(c2)C(=O)N([C@H](C)CO)C[C@@H](C)[C@@H](CN(C)Cc2ccc(Oc4ccccc4)cc2)O3)cc1	–	·	·	·	·	·
COc1ccccc1NC(=O)Nc1ccc(Cl)c(S(=O)(=O)Nc2ccccc2OC)c1	–	–	–	–	–	–
Cc1ccc(OC(=O)c2ccc(C)c(C)c2)cn1	·	–	–	54	–	–
CCCCN=C1NN=C(c2ccc3c(c2)OCCO3)CS1	–	62	70	–	–	–
C[C@H]1CN([C@@H](C)CO)S(=O)(=O)c2ccc(C#Cc3cccnc3)cc2O[C@H]1CN(C)C	–	·	·	·	·	·
O=C(O)C[C@H]1CC[C@H](NC(=O)CCN2CCCCC2)[C@@H](CO)O1	–	·	·	·	·	·
O=[N+]([O-])c1nn(-c2ccc3c(c2)OCCO3)n(O)c1=Nc1ccc(Cl)cc1	–	87.9	100.5	–	-79.2	57.6
Cc1ccc2[nH]c(=O)c(CN(Cc3cccs3)C(=S)NCC3CCCO3)cc2c1 (stereo unspecified)	–	–	–	–	–	–
